From PubChem BioAssay (Tox21)
Unmarked numbers belong to inactive results. Results filed as inconclusive are left out. Entries that show only a call come without a potency. Calls of active or inactive are those of the source. Unless noted, calls follow the shape of the full dose curve.

How the values were obtained:
[1] = Nuclear factor erythroid 2-related factor 2/antioxidant responsive element (Nrf2/ARE) small molecule agonists: luciferase reporter gene qHTS assay in human keratinocytes (AID 1919969); also: nearly all actives have a fitted effect of over 35% in size; also: potency is read from the fitted curve at half-maximal effect
[2] = biological target: Gonadotropin-releasing hormone receptor (Homo sapiens) (UniProt P30968); assay: Human gonadotropin-releasing hormone receptor (GnRHR) small molecule agonists, calcium flux assay in GnRHR-HEK293 cells (AID 1920063); also: nearly all actives have a fitted effect of over 35% in size
Sequence of Gonadotropin-releasing hormone receptor (Homo sapiens) (P30968 whole entry, looked up): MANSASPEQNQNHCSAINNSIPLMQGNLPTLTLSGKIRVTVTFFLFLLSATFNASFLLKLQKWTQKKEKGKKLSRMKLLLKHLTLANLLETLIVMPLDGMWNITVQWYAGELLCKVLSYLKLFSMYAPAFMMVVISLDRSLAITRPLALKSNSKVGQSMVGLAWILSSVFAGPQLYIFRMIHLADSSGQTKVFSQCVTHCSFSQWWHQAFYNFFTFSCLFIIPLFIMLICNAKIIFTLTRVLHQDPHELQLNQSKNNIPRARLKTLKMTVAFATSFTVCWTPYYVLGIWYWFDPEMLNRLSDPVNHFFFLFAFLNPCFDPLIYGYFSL
Summary of the method: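 We seeded human GnRHR-expressing HEK293 cells for 18 hours, loaded them with calcium dye for an hour at 37 C, added test compounds, and recorded fluorescence intensity kinetically for three minutes.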

[3] = G protein-coupled receptor (GPCR) small molecule agonists, calcium flux assay: HEK293 wild type cell line counter screen (AID 1920065)
Summary of the method: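 Calcium-sensitive dye, loaded 1 h at 37 C into cells cultured 18 h, reports compound-evoked calcium release as fluorescence (Ex/Em 480/540), measured over 3 min. Agonist mode; 15-point titrations, triplicate.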

[4] = p53 small molecule agonists, cell-based qHTS assay with human liver microsomes (AID 1963577);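 also: p53 response element beta-lactamase reporter cells with liver microsomes plus NADPH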
Summary of the method: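 16 h, 37 C exposure of p53RE-bla cells to compounds with human liver microsomes and NADPH (0.5 mg/mL final each); detection via LiveBLAzer mixture, 2 h dark at room temperature.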

[5] = p53 small molecule agonists, cell-based qHTS assay with human liver microsomes: qHTS cell viability counter screen (AID 1963579); also: nearly all actives have a fitted effect of over 45% in size; also: potency is read from the fitted curve at half-maximal effect
Summary of the method: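 In this multiplexed counter screen, the reporter plates were subsequently treated with CellTiter-Glo so that cell viability, reflected by luminescence, could be recorded for p53RE-bla cells dosed 16 h with compounds under microsomal activation (HLM and NADPH).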

[6] = p53 small molecule agonists, cell-based qHTS assay: qHTS cell viability counter screen (AID 1963581); also: nearly all actives have a fitted effect of over 45% in size; also: potency is read from the fitted curve at half-maximal effect
Summary of the method: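 Following 5 h attachment, HCT-116 p53RE-bla cells took up compound for 16 h at 37 C; the reporter was read with B/G FRET substrate (2 h RT), and viability then via CellTiter-Glo ATP luminescence.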

[7] = p53 small molecule agonists, cell-based qHTS assay (AID 1963582; active = well fitted activation curve with a large enough effect in the signal ratio in the repeat runs, not every such curve was filed as active; the % refers to the signal ratio)
Summary of the method: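 In this cell-based concentration-response screen, a p53 response element drives beta-lactamase; cells received DMSO-borne compounds after 5 h culture and were incubated a further 16 h before FRET substrate development.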

[8] = biological target: 5-hydroxytryptamine receptor 2A (Homo sapiens) (UniProt P28223); assay: 5-hydroxytryptamine receptor 2A (HTR2A) small molecule antagonists, cell-based qHTS assay (AID 1963586); also: nearly all actives have a fitted effect of over 45% in size; also: potency is read from the fitted curve at half-maximal effect
Sequence of 5-hydroxytryptamine receptor 2A (Homo sapiens) (P28223 whole entry, looked up): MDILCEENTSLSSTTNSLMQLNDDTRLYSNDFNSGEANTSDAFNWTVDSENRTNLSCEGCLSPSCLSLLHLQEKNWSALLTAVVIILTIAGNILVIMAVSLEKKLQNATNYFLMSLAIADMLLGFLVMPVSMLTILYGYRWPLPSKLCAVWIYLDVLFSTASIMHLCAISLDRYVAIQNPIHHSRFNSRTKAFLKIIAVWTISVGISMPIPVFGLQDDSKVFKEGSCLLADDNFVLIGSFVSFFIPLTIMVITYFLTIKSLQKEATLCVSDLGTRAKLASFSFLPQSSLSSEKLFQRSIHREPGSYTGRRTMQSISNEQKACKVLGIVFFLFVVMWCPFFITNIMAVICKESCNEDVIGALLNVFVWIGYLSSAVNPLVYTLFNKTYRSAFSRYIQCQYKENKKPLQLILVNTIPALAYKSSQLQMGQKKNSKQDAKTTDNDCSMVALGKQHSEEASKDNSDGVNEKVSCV
Summary of the method: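 Antagonist-mode intracellular calcium assay: DOI (4 nM) added after 5 min compound pre-incubation at room temperature to dye-loaded HTR2A-CHO cells. Fluorescence followed for 3 min, sampled every second.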

[9] = biological target: 5-hydroxytryptamine receptor 2A (Homo sapiens) (UniProt P28223); assay: 5-hydroxytryptamine receptor 2A (HTR2A) small molecule agonists, cell-based qHTS assay (AID 1963587); also: nearly all actives have a fitted effect of over 30% in size; also: potency is read from the fitted curve at half-maximal effect
Summary of the method: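 Kinetic calcium-flux fluorescence (2 min, 1 sec intervals) after compound addition in agonist mode. HTR2A-CHO cells were cultured 18 h, then dye-loaded 1 h at 37 C.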

[10] = biological target: Muscarinic acetylcholine receptor M1 (Homo sapiens) (UniProt P11229); assay: Cholinergic receptor muscarinic 1 (CHRM1) small molecule agonists, cell-based qHTS assay (AID 1963589); also: nearly all actives have a fitted effect of over 35% in size
Sequence of Muscarinic acetylcholine receptor M1 (Homo sapiens) (P11229 whole entry, looked up): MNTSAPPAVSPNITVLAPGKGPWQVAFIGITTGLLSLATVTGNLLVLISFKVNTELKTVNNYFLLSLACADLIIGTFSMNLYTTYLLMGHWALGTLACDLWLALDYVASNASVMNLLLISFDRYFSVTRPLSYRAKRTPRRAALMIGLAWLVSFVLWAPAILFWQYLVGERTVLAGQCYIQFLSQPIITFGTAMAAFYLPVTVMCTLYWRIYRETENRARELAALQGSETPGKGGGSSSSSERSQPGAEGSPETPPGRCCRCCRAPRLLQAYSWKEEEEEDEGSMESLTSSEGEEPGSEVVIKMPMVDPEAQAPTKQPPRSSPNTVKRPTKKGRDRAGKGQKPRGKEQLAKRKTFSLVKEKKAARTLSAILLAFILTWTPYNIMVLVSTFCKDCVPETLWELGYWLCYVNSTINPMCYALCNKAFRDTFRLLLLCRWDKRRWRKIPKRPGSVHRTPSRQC
Summary of the method: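 Measures agonist-induced intracellular calcium rise. Stable human CHRM1 CHO line, 1 h dye load at 37 C, compounds from DMSO, kinetic fluorescence read.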

[11] = biological target: Beta-2 adrenergic receptor (Homo sapiens) (UniProt P07550); assay: Adrenergic beta2 receptor (ADRB2) small molecule antagonists, cell-based qHTS assay (AID 1963592); also: nearly all actives have a fitted effect of over 50% in size; also: potency is read from the fitted curve at half-maximal effect
Sequence of Beta-2 adrenergic receptor (Homo sapiens) (P07550 whole entry, looked up): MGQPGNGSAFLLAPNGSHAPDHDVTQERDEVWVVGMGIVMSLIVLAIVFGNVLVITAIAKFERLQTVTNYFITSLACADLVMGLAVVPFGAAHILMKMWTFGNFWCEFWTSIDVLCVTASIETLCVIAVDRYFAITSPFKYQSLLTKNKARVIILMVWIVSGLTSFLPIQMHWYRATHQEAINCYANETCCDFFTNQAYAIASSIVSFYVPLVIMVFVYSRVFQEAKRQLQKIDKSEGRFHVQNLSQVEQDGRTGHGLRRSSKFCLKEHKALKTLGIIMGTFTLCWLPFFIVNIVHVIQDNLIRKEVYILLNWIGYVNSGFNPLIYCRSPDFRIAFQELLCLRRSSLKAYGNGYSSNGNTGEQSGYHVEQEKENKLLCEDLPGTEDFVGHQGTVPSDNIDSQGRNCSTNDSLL
Summary of the method: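 Cells (CHO, stable ADRB2 overexpression) incubated 18-20hr at 37C; compounds added from DMSO; agonist mix (1nM isoproterenol, 100uM IBMX, 25uM Ro-20-1724) added; 0.5hr RT; d2-cAMP and anti-cAMP-cryptate added; 1hr RT; 665/615 nm read.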

[12] = biological target: Beta-2 adrenergic receptor (Homo sapiens) (UniProt P07550); assay: Adrenergic beta2 receptor (ADRB2) small molecule agonists, cell-based qHTS assay (AID 1963593);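 also: CHO cells stably overexpressing human ADRB2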
Summary of the method: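 CHO cells stably over-expressing ADRB2 were plated overnight at 37C, then dosed with compounds plus a stimulation mix containing 100uM IBMX and 25uM Ro-20-1724 for 0.5hr at room temperature. cAMP was measured by HTRF competition, 1hr.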

[13] = biological target: D(2) dopamine receptor (Homo sapiens) (UniProt P14416); assay: Dopamine D2 receptor (DRD2) small molecule agonists, cell-based qHTS assay (AID 1963594); also: nearly all actives have a fitted effect of over 35% in size
Sequence of D(2) dopamine receptor (Homo sapiens) (P14416 whole entry, looked up): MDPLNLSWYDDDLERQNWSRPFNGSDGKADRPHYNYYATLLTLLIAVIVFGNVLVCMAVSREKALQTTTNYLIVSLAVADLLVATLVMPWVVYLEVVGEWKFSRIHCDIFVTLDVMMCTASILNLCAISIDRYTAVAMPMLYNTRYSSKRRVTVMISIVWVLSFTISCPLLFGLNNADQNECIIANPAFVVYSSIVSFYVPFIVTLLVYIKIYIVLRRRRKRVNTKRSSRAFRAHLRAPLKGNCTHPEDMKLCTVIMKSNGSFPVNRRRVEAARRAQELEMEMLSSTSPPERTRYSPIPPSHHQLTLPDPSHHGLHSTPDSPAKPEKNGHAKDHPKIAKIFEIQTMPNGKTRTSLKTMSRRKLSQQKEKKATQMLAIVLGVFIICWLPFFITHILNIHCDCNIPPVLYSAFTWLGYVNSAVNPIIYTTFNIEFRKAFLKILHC
Summary of the method: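 cAMP accumulation in DRD2-HEK293 cells measured by HTRF after 1 h detection; compounds added 10 min before NKH477 (200nM […]) forskolin-analogue stimulation, 30 min at room temperature, with Ro20-1724 present at 0.1 mM final.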

[14] = biological target: D(2) dopamine receptor (Homo sapiens) (UniProt P14416); assay: Dopamine D2 receptor (DRD2) small molecule antagonists, cell-based qHTS assay (AID 1963595; active = well fitted inhibition curve with a large enough effect in the signal ratio in the repeat runs, with a control signal flat; the % refers to the signal ratio; also: potency is read from the fitted curve at half-maximal effect)
Summary of the method: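 In this cell-based antagonist screen, compounds act for 10 min at room temperature before a 30 min challenge with 12 nM quinpirole and 200 nM NKH477. cAMP is quantified by HTRF competition in DRD2-HEK293 cells containing 0.1 mM Ro20-1724.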

[15] = biological target: KiSS-1 receptor (Homo sapiens) (UniProt Q969F8); assay: Human kisspeptin (KISS1R) small molecule agonists, calcium flux assay in KISS1R-HEK293 cells (AID 1920064; active = well fitted activation curve with a large enough effect in the repeat runs)
Sequence of KiSS-1 receptor (Homo sapiens) (Q969F8 whole entry, looked up): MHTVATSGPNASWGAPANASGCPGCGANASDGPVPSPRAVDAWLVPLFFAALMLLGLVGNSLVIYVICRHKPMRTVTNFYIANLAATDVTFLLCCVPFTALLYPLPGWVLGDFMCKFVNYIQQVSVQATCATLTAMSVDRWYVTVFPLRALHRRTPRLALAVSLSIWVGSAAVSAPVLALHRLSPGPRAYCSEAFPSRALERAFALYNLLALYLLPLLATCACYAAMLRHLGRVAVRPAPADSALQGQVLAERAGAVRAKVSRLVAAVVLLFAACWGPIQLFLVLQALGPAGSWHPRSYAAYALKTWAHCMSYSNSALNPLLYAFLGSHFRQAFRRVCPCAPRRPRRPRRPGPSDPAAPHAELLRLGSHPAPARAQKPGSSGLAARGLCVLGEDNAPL
Summary of the method: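 Kinetic calcium assay, 1 s sampling over 3 min at Ex/Em 480/540, in HEK293 cells engineered with human KISS1R; compounds delivered in DMSO after 1 h dye loading.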

[16] = p53 small molecule agonists, cell-based qHTS assay with rat liver microsomes (AID 1963578)
Summary of the method: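 With rat liver microsomes and NADPH present (0.5 mg/mL final each), p53RE-bla cells are treated with compound for 16 h at 37 C. LiveBLAzer detection mixture is then applied for 2 h at room temperature in the dark.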

[17] = p53 small molecule agonists, cell-based qHTS assay with rat liver microsomes: qHTS cell viability counter screen (AID 1963580); also: nearly all actives have a fitted effect of over 45% in size; also: potency is read from the fitted curve at half-maximal effect
Summary of the method: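 HCT-116 p53RE-bla, 4,000 cells/well, 5 h pre-incubation; cpd + rat liver microsomes 0.5 mg/mL + NADPH 0.5 mg/mL (final); 16 h, 37 C; CellTiter-Glo, 30 min RT; luminescence.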

[18] = biological target: Muscarinic acetylcholine receptor M1 (Homo sapiens) (UniProt P11229); assay: Cholinergic receptor muscarinic 1 (CHRM1) small molecule antagonists, cell-based qHTS assay (AID 1963588); also: nearly all actives have a fitted effect of over 40% in size; also: potency is read from the fitted curve at half-maximal effect
Summary of the method: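 CHRM1-CHO calcium-flux assay, antagonist mode. Cells were seeded 18 h, dye-loaded 1 h at 37 C and given compound for 5 min at RT, then acetylcholine was added at 50nM. FDSS fluorescence was read 3 min; 15 concentrations, three runs.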

[19] = cAMP Responsive Elements (CRE) small molecule antagonists, cell-based qHTS assay (AID 1963591; active = well fitted inhibition curve with a large enough effect in the signal ratio in the repeat runs, not every such curve was filed as active; the % refers to the signal ratio; also: potency is read from the fitted curve at half-maximal effect)
Summary of the method: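 HEK293T cells carrying a CRE-driven beta-lactamase reporter receive compound and NKH477 (0.25 uM final) for 3 h. Fluorescence from LiveBLAzer B/G FRET substrate is read after 2 h at room temperature.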

[20] = cAMP Responsive Elements (CRE) small molecule agonists, cell-based qHTS assay (AID 1963590)
Summary of the method: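 A CRE-responsive beta-lactamase reporter in HEK 293T cells was used. Treatment ran 3 h at 37 C; detection used LiveBLAzer B/G FRET substrate for 2 h at room temperature.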

CC1C2CC(CC2C2CCCC(O)C2)C1(C)C (stereo unspecified)
Potency [1]: inactive
Potency [2]: inactive
Potency [3]: inactive
Potency [4]: inactive
Potency [5]: inactive
Potency [6]: inactive
Potency [7]: inactive
Potency [8]: inactive
Potency [9]: inactive
Potency [10]: inactive
Potency [11]: inactive
Potency [12]: inactive
Potency [13]: inactive
Potency [14]: inactive

CCCCC(CC)CN=C(N)NC(N)=NCCCCCCN=C(N)NC(N)=NCC(CC)CCCC (stereo unspecified)
Potency [1]: inactive
Potency [15]: inactive
Potency [3]: inactive
Potency [4]: inactive
Potency [16]: inactive
Potency [5]: 22.3 µM (active)
Potency [17]: 17.8 µM (active)
Potency [6]: 19.9 µM (active)
Potency [8]: 18.3 µM (active)
Potency [18]: 0.918 µM (active)
Potency [10]: inactive
Potency [19]: 29.8 µM (active)
Potency [11]: 29.8 µM (active)
Potency [14]: 13.3 µM (active)

CCCCOC(=O)c1ccccc1C(=O)OCC(CC)CCCC (stereo unspecified)
Potency [1]: 43.3 µM (active)
Potency [15]: inactive
Potency [3]: inactive
Potency [4]: inactive
Potency [16]: inactive
Potency [5]: inactive
Potency [17]: inactive
Potency [6]: inactive
Potency [7]: inactive
Potency [8]: inactive
Potency [18]: inactive
Potency [10]: inactive
Potency [20]: inactive
Potency [19]: inactive
Potency [11]: inactive
Potency [13]: inactive
Potency [14]: inactive

CCC(C)(C)c1cc(O)c(C(C)(C)CC)cc1O
Potency [1]: 4.86 µM (active)
Potency [15]: inactive
Potency [3]: inactive
Potency [4]: inactive
Potency [16]: inactive
Potency [5]: inactive
Potency [17]: inactive
Potency [6]: inactive
Potency [7]: inactive
Potency [9]: 4.9 µM (active)
Potency [18]: inactive
Potency [10]: inactive
Potency [20]: inactive
Potency [19]: inactive
Potency [11]: inactive
Potency [12]: inactive
Potency [13]: inactive
Potency [14]: inactive

Cc1cccc(C)c1NC(=O)CN(CC(=O)O)CC(=O)O
Potency [1]: inactive
Potency [2]: inactive
Potency [3]: inactive
Potency [5]: inactive
Potency [17]: inactive
Potency [6]: inactive
Potency [8]: inactive
Potency [9]: inactive
Potency [18]: inactive
Potency [10]: inactive
Potency [20]: inactive
Potency [19]: inactive
Potency [11]: inactive
Potency [13]: inactive
Potency [14]: inactive

CCO[C@@H]1O[C@H](C(COCc2ccccc2)OCc2ccccc2)[C@H](OCc2ccccc2)[C@H]1O (stereo partly specified)
Potency [1]: inactive
Potency [2]: inactive
Potency [3]: inactive
Potency [5]: inactive
Potency [17]: inactive
Potency [6]: inactive
Potency [8]: inactive
Potency [9]: inactive
Potency [18]: inactive
Potency [10]: inactive
Potency [20]: inactive
Potency [19]: inactive
Potency [13]: inactive
